# Results from PubChem BioAssay AID725 (NMMLSC, 2007).
# Among all 1,300 compounds or so, fewer than 10 were called active. These entries were drawn from the full list. Values without a mark were called inactive. The rule behind the calls is not given here.
# Biological target: N-formyl peptide receptor 2 (Homo sapiens) (UniProt P25090)
# Test: FPRL1 fluorescent ligand binding inhibitors, primary screen, selectivity assay for FPR ligand SAR project, cell-based, flow cytometry, HTS counterscreen (AID 725)
# Details: FPRL1-expressing cells, hits give high values, concentration not given here
# Sequence of N-formyl peptide receptor 2 (Homo sapiens) (P25090 whole entry, looked up): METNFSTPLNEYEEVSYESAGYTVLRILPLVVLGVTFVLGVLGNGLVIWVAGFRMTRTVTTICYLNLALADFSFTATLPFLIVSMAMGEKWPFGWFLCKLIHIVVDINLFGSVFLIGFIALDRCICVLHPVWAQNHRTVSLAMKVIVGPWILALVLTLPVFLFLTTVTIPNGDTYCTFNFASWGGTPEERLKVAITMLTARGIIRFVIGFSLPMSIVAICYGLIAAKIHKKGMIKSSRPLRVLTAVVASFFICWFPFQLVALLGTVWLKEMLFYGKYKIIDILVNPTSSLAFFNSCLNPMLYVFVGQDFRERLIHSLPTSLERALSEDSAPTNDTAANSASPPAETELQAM
row,Structure (SMILES),inhibition
1,Cc1ccc(C2/C(=C(\O)c3ccc(Cl)cc3)C(=O)C(=O)N2CCN2CCOCC2)cc1 (stereo not drawn),0.3%
2,CCc1cccc(C)c1NC(=S)N(Cc1ccco1)C(C)c1cccs1 (stereo not drawn),-5.9%
3,COc1ccccc1NC(=O)CSc1nncn2c1cc1occc12,34.6% (active)
4,CCCN(C(=O)[C@H]1[C@@H]2C[C@@H]3[C@H]1C(=O)O[C@@H]3C2)c1ccccc1F,15.9%
5,Cc1ccc(/C(O)=C2\C(=O)C(=O)N(CCN3CCOCC3)C2c2cccs2)cc1 (stereo not drawn),-5.9%
6,Cc1cccc(C(=O)N(Cc2ccco2)Cc2ccccc2F)c1,14.7%
7,COc1ccccc1C1/C(=C(\O)c2ccccc2)C(=O)C(=O)N1c1ccc(C)c(Cl)c1 (stereo not drawn),-1.5%
8,COc1ccc(C2/C(=C(\O)c3ccccc3)C(=O)C(=O)N2CCN2CCOCC2)cc1 (stereo not drawn),0.4%
9,COc1ccccc1C(CC(=O)NCc1cccs1)n1cccc1 (stereo not drawn),12%
10,COc1ccc(OC)c(C(=O)CC2(O)C(=O)N(C)c3ccccc32)c1 (stereo not drawn),1.1%
11,O=C(c1ccccc1F)N1c2ncnn2C2(CCCCC2)[C@@H]2CCCC[C@@H]21,2.4%
12,COc1ccc(CN2CCc3c(c(=O)n4ncc(C(=O)O)c4n3C)C2)cc1,-3.9%
13,CC(O)CN1C(=O)C(=O)/C(=C(\O)c2ccccc2)C1c1cccnc1 (stereo not drawn),1.7%
14,Cc1nnc(N2C(=O)C(O)=C(C(=O)c3ccco3)C2c2ccc(Cl)cc2)s1 (stereo not drawn),0.1%
15,C=CCN1C(=O)C2C(c3ccccc3)C=CC(c3ccccc3)C2C1=O (stereo not drawn),-6.2%
16,CCc1cc2c(=O)c(-c3nc4ccccc4s3)c(C)oc2c(CN2CCCCC2)c1O,-7.2%
17,NC(=O)c1c(NC(=O)C2CC3CCC2C3)sc2c1CCCC2 (stereo not drawn),9%
18,Cc1cc(C)n(Cc2c(C(=O)N3CCC(C)CC3)noc2C)n1,18.2%
19,Cc1ccc(N2C(=O)CSC2c2ccc(C(C)(C)C)cc2)cc1F (stereo not drawn),-16.2%
20,CCCCCCN1C(=O)C(=O)/C(=C(/O)c2ccccc2)C1c1ccc(Br)cc1 (stereo not drawn),0.8%
21,COc1ccc(C2/C(=C(/O)c3ccccc3)C(=O)C(=O)N2c2ccc(F)cc2)c(OC)c1 (stereo not drawn),3.6%
22,O=C1C(=O)N(c2cccc(C(F)(F)F)c2)C(c2ccccc2[N+](=O)[O-])/C1=C(\O)c1ccccc1 (stereo not drawn),-1.4%

row,Structure (SMILES),inhibition
1,CCCCCCN1C(=O)C(=O)/C(=C(\O)c2ccccc2)C1c1ccc(C(C)C)cc1 (stereo not drawn),-2.5%
2,Cc1ccc(N2C(=O)C(=O)/C(=C(\O)c3ccc(Cl)cc3)C2c2ccc(O)cc2)cc1Br (stereo not drawn),-2.4%
3,O=C(C1=C(O)C(=O)N(CCN2CCOCC2)C1c1cccnc1)c1cccs1 (stereo not drawn),-0.7%
4,CCOC(=O)c1c(NC(=O)c2cccc(Cl)c2)sc2c1CCCC2,3.1%
5,Cc1ccc(C)c(-c2n[nH]n3c2nc(=O)c2ccccc23)c1,-23.5%
6,Cc1ccc(F)cc1N1C(=O)CSC1c1ccc(Br)cc1 (stereo not drawn),1.5%
7,COc1cccc(NC(=O)C2CCC(=O)N2S(=O)(=O)c2ccccc2)c1 (stereo not drawn),-2.9%
8,CCOC(=O)C1=C(C)N(c2ccc(C)cc2)C(=O)/C1=C\c1ccccc1OC,-4.9%
9,Cc1ccc(Oc2c(C(F)(F)F)oc3c(CN4CCC(C)CC4)c(O)ccc3c2=O)cc1,-2.8%
10,CCOC(=O)Cc1c(C)nc2c(C#N)c(C)[nH]n2c1=O,5.1%
11,COc1ccc(C2/C(=C(\O)c3ccc(C)cc3)C(=O)C(=O)N2CCN2CCOCC2)c(OC)c1 (stereo not drawn),-7%
12,CCOc1ccccc1C1C(C#N)=C(SC)NC(=O)C1C(=O)OC (stereo not drawn),7.1%
13,CCOC(=O)c1c(NC(=O)c2ccccc2C(=O)O)sc(C)c1C,-6.4%
14,O=C1C(=O)N(CCN2CCOCC2)C(c2ccco2)/C1=C(\O)c1ccc(F)cc1 (stereo not drawn),5.5%
15,CC(C)OC(=O)c1c(NC(=O)C2CCCC2)sc2c1CCCC2,-0.2%
16,O=C(C(c1ccccc1)N1Cc2ccccc2C1=O)N1CCCCCC1 (stereo not drawn),1.9%
17,CCc1ccc(Oc2c(C(F)(F)F)oc3c(CN4CCOCC4)c(O)ccc3c2=O)cc1,-5.8%
18,Nc1nonc1-c1nc2ccccc2n1CC(=O)Nc1ccccc1Cl,-1.8%
19,COc1cc(C2C(C(=O)c3cc4ccccc4o3)=C(O)C(=O)N2CCN(C)C)ccc1O (stereo not drawn),-0.3%
20,CCCCn1c(=O)c2oc3ccccc3c2n(Cc2cccc(C)c2)c1=O,-15.7%
21,CCOC(=O)COc1ccc2c(=O)c(-c3ccccc3OC)c(C(F)(F)F)oc2c1,-6.1%
22,Cc1ccc(N2C(=O)CSC2c2ccccc2F)cc1C (stereo not drawn),-4.3%

row,Structure (SMILES),inhibition
1,Cc1cc(C)c(NC(=O)CSc2nncn3c2cc2occc23)c(C)c1,12%
2,CC(C)n1c(=O)c2oc3ccccc3c2n(Cc2ccccc2F)c1=O,11.7%
3,O=C1C(=O)N(CCCN2CCOCC2)C(c2cccc(Br)c2)/C1=C(\O)c1ccccc1 (stereo not drawn),5.8%
4,O=C1C(=O)N(Cc2cccnc2)C(c2cccc(Br)c2)/C1=C(\O)c1ccccc1 (stereo not drawn),4.9%
5,COC(=O)c1c(NC(=O)c2ccc(Cl)c(Cl)c2)sc2c1CCCC2,-2.7%
6,Cc1cccc(N2C(=O)CSC2c2ccc(Br)cc2)c1 (stereo not drawn),-3.9%
7,COc1ccc(C2C(C(=O)c3cc4ccccc4o3)=C(O)C(=O)N2c2nccs2)cc1 (stereo not drawn),1%
8,O=C1c2cccc3cccc(c23)N1S(=O)(=O)c1ccccc1,-5%
9,CCC(Sc1nc2ncccc2o1)C(=O)Nc1ccccc1OC (stereo not drawn),-16.4%
10,CCOC(=O)C1NN=C(C(=O)c2ccc(OC)cc2)C1c1ccccc1 (stereo not drawn),3.5%
11,O=c1c(-c2cccc(Cl)c2)c(C(F)(F)F)oc2c(CN3CCOCC3)c(O)ccc12,3.4%
12,O=C(O)C1CCCCC1C(=O)Nc1ccc(O)cc1 (stereo not drawn),-4.1%
13,CCc1c(C)sc(NC(=O)C2C3C=CC(C3)C2C(=O)O)c1C(=O)OC(C)C (stereo not drawn),-6%
14,Cc1ccc(/C(O)=C2\C(=O)C(=O)N(c3nnc(C)s3)C2c2ccc(Cl)cc2)cc1 (stereo not drawn),-9.8%
15,CCOC(=O)c1c(NC(=O)c2ccccc2Cl)sc2c1CCC2,0%
16,CCOC(=O)c1c(NC(=O)c2cccc(Cl)c2)sc(C)c1C,6.4%
17,Cc1cccc(C(=O)N2c3ncnn3C(c3ccccc3)CC2c2ccccc2)c1 (stereo not drawn),-15.7%
18,COC(=O)c1c(NC(=O)c2cncc(Br)c2)sc2c1CCCC2,-1.3%
19,CCOC(=O)c1oc2cc(OCc3ccc(F)cc3)ccc2c(=O)c1-c1ccccc1OC,1.2%
20,CN1CCC2(CC1)N=C(c1ccccc1)C(=S)N2C(=O)c1ccc(Cl)cc1,-2%
21,Cc1cc(C)cc(N2C(=O)CSC2c2c(F)cccc2Cl)c1 (stereo not drawn),-8.8%
22,CCc1c(C)nc2c(-c3ccc(OC)c(OC)c3)c(C)[nH]n2c1=O,-1.3%

row,Structure (SMILES),inhibition
1,Cc1ccc(N2C(=O)CSC2c2ccc(C(C)(C)C)cc2)cc1C (stereo not drawn),-24.8%
2,COc1ccccc1C1CC(=O)NC2=C1C(=O)CC(c1ccccc1Cl)C2 (stereo not drawn),0.3%
3,CC(C)c1ccc(C2/C(=C(\O)c3ccccc3)C(=O)C(=O)N2CCC(=O)O)cc1 (stereo not drawn),7.3%
4,CCOc1ccc(C2/C(=C(/O)c3ccccc3)C(=O)C(=O)N2CC(C)O)cc1 (stereo not drawn),-1.6%
5,CN1C(=O)c2ccccc2C(C(=O)N2CCCCC2)C1c1cccs1 (stereo not drawn),-3.9%
6,CCOC(=O)c1c(NC(=O)c2ccc(Cl)cc2)sc2c1CCC(C)C2 (stereo not drawn),-4.7%
7,CCc1cc2c(=O)c(-c3ccc4c(c3)OCO4)c(C(F)(F)F)oc2c(CN(C)C)c1O,-3%
8,COC(=O)c1ccc(-c2ccco2)n1CC(=O)Nc1c(C)cc(C)cc1C,-13.6%
9,O=C1C(=O)N(CCc2c[nH]c3ccccc23)C(c2cccnc2)/C1=C(/O)c1ccc(Cl)cc1 (stereo not drawn),-0.1%
10,Cc1onc(-c2c(Cl)cccc2Cl)c1C(=O)N1CCCCCC1,-6.1%
11,CCN(C(=O)c1noc2c1CC(C)CC2)c1cccc(C)c1 (stereo not drawn),-9.6%
12,CCOC(=O)c1c(NC(=O)c2csc3c2CCCC3)sc2c1CCCC2,-7%
13,CCOC(=O)c1cc(C(C)C)sc1NC(=O)CCCC(=O)O,-4.7%
14,CCCCCCc1cc2c(=O)c(-c3nc4ccccc4n3C)c(C(F)(F)F)oc2cc1O,3.9%
15,O=c1c(-c2ccc(Cl)cc2)c(C(F)(F)F)oc2c(CN3CCCCC3)c(O)ccc12,2.2%
16,O=C1C(=O)N(c2cccnc2)C(c2cccc(F)c2)/C1=C(/O)c1ccccc1 (stereo not drawn),-1.7%
17,Cc1cc(C)c(NC(=O)CSc2nncn3c2cc2oc(C)cc23)c(C)c1,13.3%
18,O=C(Oc1ccc2c(=O)c(Oc3ccccc3Br)c(C(F)(F)F)oc2c1)c1cccs1,-1.4%
19,CCCOc1ccc(C2C(C(=O)c3cc4ccccc4o3)=C(O)C(=O)N2CCN(C)C)cc1 (stereo not drawn),-0.2%
20,CN(C)CCN1C(=O)C(O)=C(C(=O)c2cc3ccccc3o2)C1c1cccc(Oc2ccccc2)c1 (stereo not drawn),1.3%
21,O=C1C(=O)N(c2ccccn2)C(c2cccnc2)/C1=C(/O)c1ccccc1 (stereo not drawn),4.3%
22,Cc1nnc(N2C(=O)C(O)=C(C(=O)c3cccs3)C2c2ccccc2)s1 (stereo not drawn),1.7%
